Bioassay records as filed in PubChem BioAssay.
Compounds with a hit are over-represented: about 19% of the library has one in this group of screens.
HT1080NT lethal: kills 2HG-producing HT-1080-NT fibrosarcoma cells; HT-1080-NT fibrosarcoma viability, CellTiter-Glo ATP luminescence, 48 h; Potency, µM (titrated, usually from 46.1 µM), for inactives: at the top dose activity, negative = less viability, usual class: cytotoxic; hit rate 1.6% among 360,000; AID 686970;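 note: NT is the 2HG producing partner of a matched IDH1 knockdown line; 0% = DMSO-treated cells and -100% = media-only wells without cells; nearly all actives have a fitted effect of over 55% in size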
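Read-out is CellTiter-Glo luminescence after 10 minutes at room temperature, following 48 hours' compound treatment of HT-1080-NT cells (750 cells/well, RPMI, 5% FBS, 37 degrees C).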
KB-3-1 tox: KB-3-1 parental cell cytotoxicity; KB-3-1 viability, CellTiter-Glo ATP luminescence, 72 h; Potency, µM (series often up to 46.1 µM), usual class: cytotoxic; hit rate 1.4% among 400,000; AID 1347075; note: nearly all actives have a fitted effect of over 60% in size
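72 h, 37 °C compound treatment of KB-3-1 parental cells; CellTiter-Glo added, 10 min, luminescence read. Data corrected against DMSO-only plates and normalized before curve fitting.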
HT1080 IDH1KD tx: toxicity to HT-1080 IDH1 knockdown cells (counter line) | HT-1080 IDH1 knockdown viability, ATP luminescence, 48 h | Potency, µM (series often up to 46.1 µM), for the others: at the highest dose activity, negative = toxicity, most hits filed as cytotoxic | hit rate 2% among 360,000;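 note: 0% = DMSO wells and -100% = cell-free medium wells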
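Assay cells: HT-1080 with IDH1 knockdown, 750 per well, RPMI/5% FBS. Exposure: 48 h at 37 °C following 2 h pre-incubation. Read: CellTiter-Glo luminescence; fitted concentration-response, curve class assigned.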
TDP1 cell noCPT: qHTS for Inhibitors of human tyrosyl-DNA phosphodiesterase 1 (TDP1): qHTS in cells in absence of CPT. hit rate 15% among 420,000. DT40 Tdp1-/- hTDP1 cells, no CPT, ATP luminescence, 48 h. AID 686978, 2013. Potency, µM (top dose mostly 46.2 µM), for the others: at the highest dose activity change, negative = growth inhibition, usual class: inhibitors; note: nearly all actives have a fitted effect of over 55% in size
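No-CPT arm: Tdp1-/-;hTDP1 DT40 cells (400/well) plus compounds, incubated ≥48 hr at 37 °C. Readout CellTiter-Glo luminescence.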
KB-V1 MDR tox: kills drug-selected multidrug resistant KB-V1 cells | KB-V1 MDR cells viability, CellTiter-Glo, 72 h | Potency, µM (highest dose often 46.1 µM), most hits filed as cytotoxic | hit rate 3.4% among 400,000; note: nearly all actives have a fitted effect of over 60% in size
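qHTS viability screen in drug-selected KB-V1 MDR cells: 72 h compound treatment at 37 degrees C, ATP luminescence end point.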
TDP1 cell CPT: DT40-hTDP1 cell growth loss with CPT. chicken DT40 Tdp1-/-;hTDP1 cells + 20 nM CPT, ATP luminescence, 48 h. Potency, µM (series often up to 46.2 µM), for the others: top-dose activity change, negative = growth inhibition, actives largely listed as inhibitors. AID 686979. hit rate 12% among 420,000; note: nearly all actives have a fitted effect of over 55% in size
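Chicken DT40 Tdp1-/- cells complemented with human TDP1, 400 cells/well, exposed to compounds plus 20 nM camptothecin for at least 48 h at 37 C; viability read as ATP content by CellTiter-Glo luminescence.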
Active calls of the source: *; i = inactive; ? = inconclusive; / = no result shown. Calls come from the whole dose curve; as a rule, active = well fitted curve in the direction sought with a large enough effect; inconclusive = small, poorly fitted or top-dose-only effect, or another doubt; inactive = no such curve, though single readings can be large; an effect the other way counts as inactive or inconclusive. Unless noted, % is set by controls: 0 for no effect and ±100 for the full control effect; potency is the fitted concentration of half-maximal effect.

SMILES	HT1080NT lethal	KB-3-1 tox	HT1080 IDH1KD tx	TDP1 cell noCPT	KB-V1 MDR tox	TDP1 cell CPT
Cc1ccc(-c2csc3ncn(CC(=O)O)c(=O)c23)cc1C	7%	i	8%	31%	?	0%
COCCn1c(=O)c(-c2ccccc2)nc2cnc(Nc3ccccc3)nc21	/	/	/	-10%	/	12%
Cc1ccc2nc(N(Cc3cccnc3)C(=O)Cc3ccccc3)sc2c1	/	/	/	-17%	/	-10%
CC(C)Oc1cccc(C(=O)NC(=S)NCc2cccnc2)c1	-9%	i	-11%	?	i	?
CCOC(=O)c1ccn(-c2nc(-c3cccc(OC)c3)cc(C(F)(F)F)n2)n1	/	i	/	21µM*	i	15µM*
CCOC(=O)c1cc(NC(=O)c2ccc(C)cc2)c(=O)n2c1oc1ccc(Cl)cc12	/	/	/	-4%	/	-25%
CCOC(=O)c1sc(N2C(=O)c3oc4cc(C)c(C)cc4c(=O)c3C2c2ccc(C)cc2)nc1C (configuration not stated)	/	i	/	-3%	i	12%
COc1ccc(NC(=O)CSc2nc(-c3ccccc3)[nH]c2-c2ccccc2)cc1OC	/	?	/	8.2µM*	?	15µM*
O=C(Nc1nnc(-c2ccncc2)s1)Oc1ccc2ccccc2c1	/	?	/	/	i	/
CS(=O)(=O)Nc1cccc(NC(=O)c2ccc(-n3ccnc3)c3ccoc23)c1	13%	?	6%	15µM*	i	13µM*
COc1cc(C(=O)Nc2ccc(-c3nnc(-c4ccco4)o3)cc2)cc(OC)c1OC	-1%	i	5%	?	?	?
CCn1cc(C(=O)NCCc2ccccc2)c(=O)c2cc(S(=O)(=O)N(C)C3CCCCC3)ccc21	/	i	/	-4%	i	5%
C[C@@H]1[C@H](c2ccccc2)OCCS(=O)(=O)N1Cc1ccccc1F	/	?	/	13µM*	?	?
NS(=O)(=O)c1ccc(N2N=C(c3ccccc3)CC2c2cccc(F)c2)cc1 (configuration not stated)	-4%	?	-6%	-23%	?	?
CC(NC(=O)C1CCOCC1)c1nnc2n1CCN(Cc1ccc(F)cc1)CC2 (configuration not stated)	/	/	/	-5%	/	16%
Cc1ccc(S(=O)(=O)Oc2ccccc2[N+](=O)[O-])cc1	-4%	i	-5%	?	i	-2%
CCC1(CC)C(=O)C(C)(C)C(=O)OC1c1cccs1 (configuration not stated)	5%	i	10%	21µM*	i	?
CCN(CC)c1ccc(C(=C2C=CC(=[N+](CC)CC)C=C2)c2ccc(N(CC)CC)cc2)cc1	7.3µM*	?	5.2µM*	0.73µM*	?	0.92µM*
COc1cc2c(cc1NC(=O)C(C)OC(=O)c1ccc(S(=O)(=O)Nc3ccccc3Cl)cc1)oc1ccccc12 (configuration not stated)	-9%	i	0%	18µM*	i	23µM*
COc1ccc(CC(=O)N2CC(=O)Nc3ccc(F)cc3C2c2ccccc2)cc1 (configuration not stated)	/	i	/	?	i	?
C[C@H]1CN(c2ccccc2)C(=O)[C@@H]1CC(=O)Nc1ccccc1	14%	i	18%	-27%	i	7%
Cc1ccc(NC(=O)Cn2cc(S(=O)(=O)Cc3cccc(Cl)c3)c3ccccc32)cc1C	/	i	/	?	i	?
Cc1cccc(N2CCN(C(=O)C3CCN(C(=O)c4cc5sccc5n4C)CC3)CC2)c1C	/	i	/	8.2µM*	i	12µM*
O=c1c(Cl)c(Cl)cnn1Cc1nnc(-c2ccccc2Br)o1	12µM*	i	9.2µM*	1.8µM*	?	4.1µM*
O=C(NNC(=S)NCc1ccccc1)c1ccccc1OC(F)F	-2%	i	0%	-15%	i	0%
SMILES	HT1080NT lethal	KB-3-1 tox	HT1080 IDH1KD tx	TDP1 cell noCPT	KB-V1 MDR tox	TDP1 cell CPT
c1ccc2c(c1)c1ccccc1n1c(-c3ccc4c(c3)OCO4)nnc21	0%	?	0%	21µM*	21µM*	?
CCOc1ccc2nc(NS(=O)(=O)Cc3ccccc3)sc2c1	5.8µM*	?	6.5µM*	4.6µM*	?	3.3µM*
O=C(Cc1ccccc1)Nc1ccc(NC(=S)NC(=O)c2ccccc2)cc1	-25%	/	-19%	?	/	-23%
C=CCn1c(SCC(=O)N2CCOCC2)nc(O)c(Cc2ccccc2)c1=O	12%	i	5%	13µM*	i	?
COc1cc(N)ccc1Nc1c2ccccc2nc2ccccc12	?	i	23µM*	1.5µM*	i	0.82µM*
COc1cccc(NC(=O)C2CCN(S(=O)(=O)c3ccc4c(c3)NC(=O)CO4)CC2)c1	-22%	i	-11%	?	i	23µM*
FC(F)(F)c1ccc(CN2CCCCCC2)cc1	7%	i	26%	8%	i	0%
COc1cc(/C=C2/CCC/C(=C\c3cc(O)c(OC)c(Cl)c3)C2=O)cc(Cl)c1O	?	?	21µM*	10µM*	8.2µM*	10µM*
CN1CCN(C(=S)c2ccc(-c3cc(Cl)ccc3Cl)o2)CC1	-10%	i	-4%	?	i	?
CC(=O)N1N=C(c2ccccc2OC(=O)/C=C/c2ccccc2)CC1c1ccccc1 (configuration not stated)	-19%	?	-13%	?	i	-15%
Cc1nn(-c2ccccc2)c(N)c1Sc1ccc([N+](=O)[O-])cc1	-1%	?	-11%	15µM*	?	?
COc1ccc(-c2cc(C)no2)cc1S(=O)(=O)NCc1cccc(C)c1	18µM*	?	?	?	?	8%
CC(=O)Nc1ccc(C(=O)n2cnc3cc(C)c(C)cc32)cc1	-1%	i	-5%	-110%	i	-114%
Cc1ccc(C)c(N2CCN(Cc3csc(C)c3C)CC2)c1	/	/	/	15µM*	/	?
C[C@@H]1CN([C@H](C)CO)C(=O)CCCn2cc(nn2)CO[C@H]1CN(C)S(=O)(=O)c1ccccc1F	21%	i	29%	-15%	i	-10%
Cc1ccc(NC(=S)N=Nc2c(O)n(C)c3ccc(S(=O)(=O)N4CCOCC4)cc23)cc1	-3%	?	?	2.6µM*	i	2.6µM*
NC(=O)C1CCN(C(=O)COc2ccc(S(=O)(=O)NC3CCCC3)cc2)CC1	11%	?	11%	-5%	?	10%
